# Source: the antibiotic and cytotoxicity screens of Wong et al. (2023)
# The whole screen tested about 39,000 compounds, of which about 1,500 (3.8%) were called active. The sample holds actives, similar compounds and a random draw of the others, so the mix is not that of the screen.
# Tested on: HSkMC (human skeletal muscle cells)
# Assay: cytotoxicity call (relative viability < 0.9)
# Conditions: 10 µM
row,SMILES,cytotoxicity call
1,COc1ccc(CN(C)C[C@@H]2Oc3ccc(NC(=O)Nc4ccc(C(F)(F)F)cc4)cc3C(=O)N([C@H](C)CO)C[C@H]2C)cc1,active
2,C[C@H](CO)N1C[C@H](C)[C@@H](CN(C)Cc2ccc(Cl)c(Cl)c2)Oc2ccc(NS(=O)(=O)c3ccccc3)cc2C1=O,inactive
3,C[C@H]1CN([C@@H](C)CO)C(=O)c2cccc(NC(=O)Nc3ccc(C(F)(F)F)cc3)c2O[C@H]1CN(C)CC1CCCCC1,inactive
4,C[C@@H](Oc1cc(-n2cnc3ccc(CN4CCN(C)CC4)cc32)sc1C(N)=O)c1ccccc1C(F)(F)F,active
5,COc1ccc(CN(C)C[C@@H]2Oc3c(NC(=O)Nc4ccc(C(F)(F)F)cc4)cccc3C(=O)N([C@@H](C)CO)C[C@H]2C)cc1,active
6,C[C@H]1CN([C@@H](C)CO)C(=O)Cc2cc(NS(=O)(=O)c3cccs3)ccc2O[C@@H]1CN(C)Cc1ccncc1,inactive
7,C[C@@H]1CN([C@H](C)CO)C(=O)c2c(c3ccccc3n2C)-c2ccccc2CO[C@H]1CN(C)Cc1ccc2c(c1)OCO2,inactive
8,C[C@@H]1CCCCO[C@H](CN(C)Cc2ccc3c(c2)OCO3)[C@H](C)CN([C@H](C)CO)C(=O)c2cc(NC(=O)Nc3ccc(C(F)(F)F)cc3)ccc2O1,active
9,C[C@H](CO)N1C[C@H](C)[C@@H](CN(C)Cc2ccncc2)OCCCC[C@H](C)Oc2ccc(NC(=O)CCC(F)(F)F)cc2C1=O,inactive
10,O=C(c1cc2n(n1)CCCO2)N1CC(O)C1,inactive
11,CCOC(=O)c1c(CNCCN(CC)CC)n(-c2ccccc2)c2cc(Br)c(OC)cc12,inactive
12,C=CCC[C@H](Cc1ccc(F)cc1)C(=O)OC[C@H](Cc1c[nH]c2ccccc12)NC(=O)[C@H](CC=C)CC(=O)N[C@@H](CO)Cc1ccccc1,inactive
13,O=C1c2ccccc2C(=O)c2c1ccc(O)c2O,inactive
14,CO[C@@H]1CN(C)C(=O)c2ccc(NS(=O)(=O)c3cn(C)cn3)cc2OC[C@H](C)N(CCC(F)(F)F)C[C@H]1C,inactive
15,C=CCC[C@@H](Cc1ccc(F)cc1)C(=O)O[C@@H](CNC(=O)[C@@H](CC=C)CC(=O)N[C@@H](CO)Cc1ccccc1)c1ccccc1,active
16,C[C@@H]1CCCCO[C@@H](CN(C)S(=O)(=O)c2cccs2)[C@H](C)CN([C@H](C)CO)C(=O)c2cc(NC(=O)CCC(F)(F)F)ccc2O1,inactive
17,C[C@H](CO)N1C[C@H](C)[C@H](CN(C)C(=O)NC2CCCCC2)Oc2c(NC(=O)Nc3cccc4ccccc34)cccc2C1=O,active
18,CC(C)OC(=O)c1nnc(N)[nH]1,inactive
19,C[C@@H]1CN([C@H](C)CO)C(=O)Cc2cc(NS(=O)(=O)c3cn(C)cn3)ccc2O[C@@H]1CN(C)C(=O)Nc1ccccc1,inactive
20,Cc1ccc(S(=O)(=O)Nc2ccc3c(c2)C(=O)N([C@H](C)CO)C[C@H](C)[C@H](CN(C)C(=O)Nc2cccc4ccccc24)OCCCC[C@H](C)O3)cc1,active

row,SMILES,cytotoxicity call
1,C1CCN2CC3CC(CN4CCCCC34)C2C1.O=S(=O)(O)O (stereo not given),inactive
2,C[C@@H]1CN([C@@H](C)CO)C(=O)Cc2cc(NS(=O)(=O)c3cn(C)cn3)ccc2O[C@@H]1CN(C)C(=O)Nc1ccc(F)cc1,inactive
3,C[C@@H]1CN([C@H](C)CO)C(=O)c2cccc(NC(=O)Nc3ccc(C(F)(F)F)cc3)c2O[C@H]1CN(C)Cc1ccc(Cl)c(Cl)c1,active
4,Cl.OC(c1cc(C(F)(F)F)nc2c(C(F)(F)F)cccc12)C1CCCCN1 (stereo not given),active
5,Cc1noc(C)c1NC(=O)N(C)C[C@@H]1Oc2ccc(NS(C)(=O)=O)cc2CC(=O)N([C@H](C)CO)C[C@H]1C,inactive
6,C[C@@H]1CCCCO[C@H](CN(C)Cc2ccc(C(F)(F)F)cc2)[C@H](C)CN([C@@H](C)CO)C(=O)c2cc(NS(=O)(=O)c3ccccc3)ccc2O1,inactive
7,O=C(Nc1ccccc1)Nc1ccccc1,inactive
8,C[C@@H]1CN([C@@H](C)CO)C(=O)c2cccc(NC(=O)Nc3cccc4ccccc34)c2O[C@H]1CN(C)C(=O)NC1CCCCC1,inactive
9,COC1=CC(=O)C(O)=CC1=CC=Cc1ccccc1,active
10,C[C@@H]1CN([C@H](C)CO)C(=O)c2cc(NS(=O)(=O)c3ccc(F)cc3)ccc2O[C@H]1CN(C)Cc1ccc(Cl)c(Cl)c1,active
11,C[C@@H]1CN([C@H](C)CO)C(=O)Cc2cc(NC(=O)Cc3cn(C)c4ccccc34)ccc2O[C@@H]1CN(C)Cc1ccc(Cl)c(Cl)c1,inactive
12,C[C@@H]1CCCCO[C@H](CN(C)Cc2ccccc2)[C@@H](C)CN([C@@H](C)CO)C(=O)c2cc(NC(=O)CCC(F)(F)F)ccc2O1,inactive
13,C=CCN1C(=O)[C@]2(O[C@H](CCO)[C@@H]([Si](C)(C)c3ccc(OC)cc3)[C@@H]2C)c2cc(N3C(=O)c4cccc5cccc3c45)ccc21,active
14,COc1ccc(S(=O)(=O)Nc2ccc3c(c2)C(=O)N([C@@H](C)CO)C[C@H](C)[C@@H](CN(C)Cc2ccc(Cl)c(Cl)c2)OCCCC[C@H](C)O3)cc1,inactive
15,NCCCCCNC(=O)[C@H]1C[C@H]2C(=O)NCC(=O)N2[C@H]1c1cccc(OCCO)c1,inactive
16,CCCNc1nc(=O)c(C)n[nH]1,inactive
17,C[C@@H]1CN([C@H](C)CO)C(=O)c2cc(NC(=O)Nc3cccc4ccccc34)ccc2O[C@@H](C)CCCCO[C@H]1CN(C)Cc1ccc2c(c1)OCO2,inactive
18,COc1ccc(CN(C)C[C@@H]2OCCCC[C@H](C)Oc3ccc(NC(=O)CCC(F)(F)F)cc3C(=O)N([C@@H](C)CO)C[C@H]2C)cc1,inactive
19,COc1ccc(-c2cnc3c(c2)C(=O)N([C@@H](C)CO)C[C@@H](C)[C@@H](CN(C)C(=O)C2CCOCC2)O3)cc1,inactive
20,C[C@@H]1CN([C@@H](C)CO)C(=O)c2cc(NS(=O)(=O)c3ccc(Cl)cc3)ccc2O[C@@H](C)CCCCO[C@H]1CN(C)C(=O)Cc1ccccc1,inactive

row,SMILES,cytotoxicity call
1,CC(C)(C)c1cccc(N)c1,inactive
2,COCCNC(=O)C[C@@H]1CC[C@H]2[C@@H](COC[C@@H](O)CN2C(=O)Nc2ccc3c(c2)OCO3)O1,inactive
3,C[C@@H]1CN([C@@H](C)CO)C(=O)c2cc(NC(=O)Cc3cn(C)c4ccccc34)ccc2O[C@H]1CN(C)C(=O)Nc1cccc2ccccc12,inactive
4,O=C(N[C@@H](c1ccc(-c2ccccc2)cc1)c1cnccn1)C1CCN(CCOc2ccc(F)cc2)CC1,inactive
5,COc1cc2c(cc1OC)-c1c(oc3c4c(ccc3c1=O)OC(C)(C)C=C4)CO2,inactive
6,C[C@@H]1CN([C@@H](C)CO)C(=O)Cc2cc(NC(=O)Nc3ccccc3)ccc2O[C@@H]1CN(C)Cc1ccc(Oc2ccccc2)cc1,active
7,C[C@@H]1CN([C@H](C)CO)C(=O)c2cc(NC(=O)Nc3ccc(C(F)(F)F)cc3)ccc2O[C@@H]1CN(C)Cc1ccc(Cl)c(Cl)c1,active
8,Cc1ccc(S(=O)(=O)Nc2ccc3c(c2)C(=O)N([C@H](C)CO)C[C@@H](C)[C@H](CN(C)S(=O)(=O)c2ccc(Cl)cc2)OCCCC[C@@H](C)O3)cc1,inactive
9,C[C@@H]1CN([C@@H](C)CO)C(=O)c2cc(NS(=O)(=O)c3ccccc3)ccc2O[C@@H]1CN(C)Cc1ccc(Cl)c(Cl)c1,active
10,COc1cccc(S(=O)(=O)N(C)C[C@H]2Oc3ncc(Br)cc3C(=O)N([C@H](C)CO)C[C@H]2C)c1,inactive
11,C[C@@H]1CN([C@@H](C)CO)C(=O)c2cc(NC(=O)Nc3ccc(C(F)(F)F)cc3)ccc2O[C@@H]1CN(C)CC1CCCCC1,active
12,O=S(=O)(NCC[C@@H]1CC[C@H](NS(=O)(=O)c2cccc(Cl)c2)[C@@H](CO)O1)c1cccc(F)c1,inactive
13,CO[C@H]1CN(C)C(=O)c2cc(NC(=O)NC(C)C)ccc2OC[C@H](C)N(Cc2ccc(-c3ccccn3)cc2)C[C@@H]1C,inactive
14,CO[C@@H]1CN(C)C(=O)c2ccc(NS(C)(=O)=O)cc2OC[C@@H](C)N(S(C)(=O)=O)C[C@H]1C,inactive
15,CCCCc1oc2ccc(NS(C)(=O)=O)cc2c1C(=O)c1ccc(OCCCN(CCCC)CCCC)cc1,active
16,C[C@@H]1CCCCO[C@@H](CN(C)S(=O)(=O)c2ccc(F)cc2)[C@H](C)CN([C@H](C)CO)C(=O)c2cc(NS(=O)(=O)c3ccc(Cl)cc3)ccc2O1,inactive
17,C=CCNC(=O)[C@@H]1[C@H]2C(=O)O[C@H](c3ccccc3)[C@H](c3ccccc3)N2[C@H](c2ccc(OCCO)cc2)[C@@]12C(=O)N(C(=O)OCCOC)c1ccc(C#Cc3ccc(OC)cc3)cc12,inactive
18,C[C@H](CO)N1C[C@H](C)[C@@H](CN(C)C(=O)Nc2cccc3ccccc23)OCCCC[C@H](C)Oc2ccc(NC(=O)Nc3ccc(C(F)(F)F)cc3)cc2C1=O,inactive
19,COc1ccc(NC(=O)N(C)C[C@H]2OCCCC[C@@H](C)Oc3ccc(NC(=O)NC(C)C)cc3C(=O)N([C@H](C)CO)C[C@@H]2C)cc1,inactive
20,C[C@@H]1CN([C@H](C)CO)C(=O)Cc2cc(NC(=O)Cn3cnnn3)ccc2O[C@@H]1CN(C)Cc1ccccc1,inactive
